# Results: PubChem BioAssay (Tox21)
# “And” between values parts separate entries of the source, which are not always exact repeats. Equal entries are not always repeated. Results filed as inconclusive are left out. Entries that show only a call come without a potency. A structure can be active in one record and inactive in another. The source made the active and inactive calls. Unless noted, calls follow the shape of the dose curve; as a rule, active = well fitted curve in the direction sought with a large enough effect in the repeat runs; inconclusive = weak or mixed curves; inactive = no such curve, though single readings can be large; an effect the other way counts as inactive or inconclusive.
# Key:
# [1] = qHTS assay to identify small molecule agonists of H2AX - cell viability counter screen (AID 1224847; calls by dose curve; also: potency is read from the fitted curve at half-maximal effect; nearly all actives have a fitted effect of over 30% in size)
# In short: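 After overnight plating of 1000 CHO-K1 cells per well, a 15-concentration compound series was applied for 3 hr at 37C. Luminescence from CellTiter-Glo, read following 30 min at room temperature, reflected cell viability.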
# [2] = qHTS assay to identify small molecule antagonists of the estrogen related receptor (ERR) signaling pathway from Tox21 library (AID 1224848); also: potency is read from the fitted curve at half-maximal effect; nearly all actives have a fitted effect of over 50% in size
# In short: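 Reading was by luminescence 30 min after ONE-Glo addition. Before that, ERR cells at 2,000 per well had rested 6 h at 37 C/5% CO2 and then received pin-tooled compounds in DMSO for 18 h at 37 C.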
# [3] = qHTS assay to identify small molecule agonists of the estrogen related receptor (ERR) signaling pathway from Tox21 library (AID 1224849; calls by dose curve; also: nearly all actives have a fitted effect of over 15% in size); conditions: ERR reporter cell line, ONE-Glo luciferase, 18 h; at 92.4 µM (top of the series)
# In short: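 ERR reporter cell line (NTP) seeded, rested 6 h at 37 C/5% CO2, then pinned with Tox21 compounds in DMSO. After 18 h at 37 C, ONE-Glo luciferase luminescence was read following 30 min at room temperature.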
# [4] = qHTS RealTime-Glo MT Cell Viability Assay in HepG2 cells - 24 hour (AID 1224867); also: nearly all actives have a fitted effect of over 50% in size; also: potency is read from the fitted curve at half-maximal effect
# In short: (§1)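 qHTS, HepG2, 600 cells/well, RealTime-Glo (NanoLuc + prosubstrate) added with cells; 5 h preincubation; DMSO compound addition; 37 C; luminescence at 0/8/16/24/32/40 h.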
# [5] = qHTS RealTime-Glo MT Cell Viability Assay in HEK293 cells - 32 hour (AID 1224868); also: nearly all actives have a fitted effect of over 50% in size; also: potency is read from the fitted curve at half-maximal effect
# In short: (§2)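 Assay medium contained NanoLuc luciferase plus cell-permeant prosubstrate, added with HEK293 cells at 600 cells/well. After 5 h at 37 C/5% CO2 compounds were added; plates stayed at 37 C for 40 h with serial luminescence reads.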
# [6] = A CellTox Green Cytotoxicity Assay to monitor cytotoxicity in HEK293 cells - 0 hour (AID 1224869); also: nearly all actives have a fitted effect of over 50% in size
# In short: (§3)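 HEK293 cells premixed with CellTox Green dye were seeded at 600 cells/well and left 5 h at 37 C/5% CO2 before pin transfer of 23 nL compound in DMSO. Fluorescence from dye bound to dead-cell DNA was read during 40 h treatment.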
# [7] = A CellTox Green Cytotoxicity Assay to monitor cytotoxicity in HEK293 cells - 40 hour (AID 1224871); also: nearly all actives have a fitted effect of over 45% in size; also: potency is read from the fitted curve at half-maximal effect
# In short: as §3
# [8] = qHTS RealTime-Glo MT Cell Viability Assay in HEK293 cells - 16 hour (AID 1224872); also: nearly all actives have a fitted effect of over 50% in size; also: potency is read from the fitted curve at half-maximal effect
# In short: as §2
# [9] = qHTS RealTime-Glo MT Cell Viability Assay in HEK293 cells - 40 hour (AID 1224874); conditions: RealTime-Glo luminescence; max response: stronger effect = lower value; also: nearly all actives have a fitted effect of over 50% in size; also: potency is read from the fitted curve at half-maximal effect
# In short: (§4)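 HEK293 cells mixed with RealTime-Glo reagents (NanoLuc plus cell-permeant prosubstrate) at 600 cells/well, preincubated 5 h at 37 C/5% CO2, then given 23 nL compound in DMSO. Nonlytic luminescence from viable cells was read at 0, 8, 16, 24, 32 and 40 h.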
# [10] = A CellTox Green Cytotoxicity Assay to monitor cytotoxicity in HepG2 cells - 16 hour (AID 1224876); also: nearly all actives have a fitted effect of over 45% in size; also: potency is read from the fitted curve at half-maximal effect
# In short: (§5)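 HepG2 cells were seeded together with the CellTox Green dye at 600 cells/well, left 5 h at 37 C/5% CO2, then given compounds in DMSO. Fluorescence from dye bound to dead-cell DNA was read repeatedly over 40 h of treatment at 37 C.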
# [11] = qHTS RealTime-Glo MT Cell Viability Assay in HepG2 cells - 32 hour (AID 1224877); also: nearly all actives have a fitted effect of over 55% in size; also: potency is read from the fitted curve at half-maximal effect
# In short: as §1
# [12] = A CellTox Green Cytotoxicity Assay to monitor cytotoxicity in HepG2 cells - 24 hour (AID 1224878); also: nearly all actives have a fitted effect of over 45% in size; also: potency is read from the fitted curve at half-maximal effect
# In short: as §5
# [13] = A CellTox Green Cytotoxicity Assay to monitor cytotoxicity in HepG2 cells - 40 hour (AID 1224879); also: nearly all actives have a fitted effect of over 40% in size; also: potency is read from the fitted curve at half-maximal effect
# In short: as §5
# [14] = qHTS RealTime-Glo MT Cell Viability Assay in HepG2 cells - 40 hour (AID 1224870); also: nearly all actives have a fitted effect of over 50% in size; also: potency is read from the fitted curve at half-maximal effect
# In short: (§6)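 Real-time viability: cells seeded at 600 per well together with NanoLuc and cell-permeant prosubstrate, compounds added after 5 h incubation. Luminescence tracked at 0, 8, 16, 24, 32 and 40 h of exposure.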
# [15] = qHTS RealTime-Glo MT Cell Viability Assay in HEK293 cells - 0 hour (AID 1224880); also: top concentration of the series differs between compounds; nearly all actives have a fitted effect of over 45% in size
# In short: as §4
# [16] = qHTS assay to identify small molecule agonists of the hypoxia (HIF-1) signaling pathway - cell viability counter screen (AID 1224844; calls by dose curve; also: nearly all actives have a fitted effect of over 50% in size; also: potency is read from the fitted curve at half-maximal effect)
# In short: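 HRE-bla ME-180 cells in medium with 0.5% dialyzed FBS were preincubated 5 hrs at 37C, exposed to compounds for 17 hrs, then viability was read as CellTiter-Glo luminescence after 30 min at room temperature, in the reporter wells.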
# [17] = qHTS assay to identify small molecule agonists of H2AX (AID 1224845; active = well fitted activation curve with a large enough effect in the signal ratio in the repeat runs, not every such curve was filed as active; the % refers to the signal ratio; also: potency is read from the fitted curve at half-maximal effect)
# In short: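 Phospho-H2AX Ser139 measured by HTRF (ex 320 nm; em 665 and 620 nm) after 24 hr antibody incubation. Compounds, 15 concentrations, 0.76% DMSO, were applied to CHO-K1 cells for 3hr at 37C before lysis.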
# [18] = qHTS assay to identify small molecule agonists of the hypoxia (HIF-1) signaling pathway (AID 1224846; active = well fitted activation curve with a large enough effect in the signal ratio in the repeat runs, not every such curve was filed as active; the % refers to the signal ratio)
# In short: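 HRE-bla ME-180 cells (beta-lactamase reporter under hypoxia response element) were plated at 2,000 cells/well in medium with 0.5% dialyzed FBS, rested 5 hrs, then given compounds in DMSO for 17 hrs at 37C, 5% CO2. Reporter induction was read with CCF4-AM FRET substrate.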
# [19] = A CellTox Green Cytotoxicity Assay to monitor cytotoxicity in HEK293 cells - 24 hour (AID 1224875); also: nearly all actives have a fitted effect of over 45% in size; also: potency is read from the fitted curve at half-maximal effect
# In short: as §3
# [20] = qHTS RealTime-Glo MT Cell Viability Assay in HepG2 cells - 8 hour (AID 1224873); also: nearly all actives have a fitted effect of over 55% in size; also: potency is read from the fitted curve at half-maximal effect
# In short: as §6
smiles,measurement,setting,value
CC(C)Nc1ccc(Nc2ccccc2)cc1,Potency,[1],50.3 µM (active) and 89.8 µM (active)
same,Potency,[2],15.3 µM (active) and 48.6 µM (active)
same,"activity change, positive = activation",[3],-81.7% (inactive) and -69.9% (inactive)
same,Potency,[4],54.7 µM (active) and 49 µM (active)
same,Potency,[5],17.3 µM (active) and 19.5 µM (active)
same,Potency,[6],inactive
same,Potency,[7],48.8 µM (active) and 49 µM (active)
same,Potency,[8],17.3 µM (active) and 19.5 µM (active)
same,Potency,[9],17.3 µM (active) and 17.4 µM (active)
same,Potency,[10],inactive and 49 µM (active)
same,Potency,[11],54.7 µM (active)
same,Potency,[12],43.6 µM (active)
same,Potency,[13],43.6 µM (active)
CC(C)(c1ccccc1)c1ccc(O)cc1,Potency,[5],27.5 µM (active)
same,Potency,[6],inactive
same,Potency,[14],inactive
same,Potency,[7],24.3 µM (active) and 27.5 µM (active)
same,Potency,[8],48.6 µM (active) and 30.9 µM (active)
same,Potency,[9],43.3 µM (active) and 27.5 µM (active)
same,Potency,[11],inactive
same,Potency,[12],48.6 µM (active) and 21.9 µM (active)
same,Potency,[13],48.6 µM (active) and 24.5 µM (active)
same,Potency,[15],inactive
[CH3][Sn]([Cl])([Cl])[Cl],Potency,[16],inactive
same,Potency,[17],inactive
same,outcome,[18],inactive
same,Potency,[4],inactive
same,Potency,[5],inactive
same,Potency,[6],inactive
same,Potency,[14],inactive
same,Potency,[7],inactive
same,Potency,[8],inactive
same,max response,[9],17% (inactive) and 3.42% (inactive)
same,Potency,[19],inactive
same,Potency,[10],inactive
same,Potency,[11],inactive
same,Potency,[12],inactive
same,Potency,[13],inactive
CCC[CH2][Sn]([Cl])([CH2]CCC)[CH2]CCC,Potency,[16],310 nM (active) and 1.1 µM (active)
same,Potency,[17],358 nM (active) and 401 nM (active)
same,Potency,[1],637 nM (active) and 713 nM (active)
same,Potency,[5],347 nM (active) and 490 nM (active)
same,Potency,[6],inactive
same,Potency,[14],979 nM (active) and 347 nM (active)
same,Potency,[7],491 nM (active) and 549 nM (active)
same,Potency,[8],390 nM (active) and 692 nM (active)
same,Potency,[20],3.47 µM (active) and 1.38 µM (active)
same,Potency,[9],310 nM (active) and 436 nM (active)
same,Potency,[19],979 nM (active) and 2.45 µM (active)
same,Potency,[10],1.74 µM (active) and 1.23 µM (active)
same,Potency,[11],1.23 µM (active) and 436 nM (active)
same,Potency,[12],1.38 µM (active) and 2.19 µM (active)
same,Potency,[13],1.38 µM (active) and 692 nM (active)
same,Potency,[15],inactive
C[N+](C)(C)CC(=O)[O-],Potency,[16],inactive
same,Potency,[17],inactive
same,Potency,[5],inactive
same,Potency,[6],inactive
same,Potency,[14],inactive
same,Potency,[7],inactive
same,Potency,[8],inactive
same,Potency,[20],inactive
same,max response,[9],3.4% (inactive) and 10.8% (inactive)
same,Potency,[11],inactive
same,Potency,[12],inactive
same,Potency,[13],inactive
CN(C)c1nc(=O)n(C2CCCCC2)c(=O)n1C,Potency,[16],inactive
same,Potency,[17],inactive
same,outcome,[18],inactive
same,Potency,[4],inactive
same,Potency,[5],inactive
same,Potency,[6],inactive
same,Potency,[14],inactive
same,Potency,[7],inactive
same,Potency,[8],inactive
same,max response,[9],6.15% (inactive) and 0.589% (inactive)
same,Potency,[10],inactive
same,Potency,[11],inactive
same,Potency,[12],inactive
same,Potency,[13],inactive
same,Potency,[15],inactive
CC(O)CN(CC(C)O)CC(C)O (stereo not drawn),Potency,[16],inactive
same,Potency,[17],inactive
same,outcome,[18],inactive
same,Potency,[5],inactive
same,Potency,[6],inactive
same,Potency,[14],inactive
same,Potency,[7],inactive
same,Potency,[8],inactive
same,Potency,[20],inactive
same,max response,[9],2.85% (inactive) and 7.82% (inactive)
same,Potency,[19],inactive
same,Potency,[10],inactive
same,Potency,[11],inactive
same,Potency,[12],inactive
same,Potency,[13],inactive
CCNc1nc(Cl)nc(NC(C)(C)C#N)n1,Potency,[16],inactive
same,Potency,[17],inactive
same,outcome,[18],inactive
same,Potency,[5],inactive
same,Potency,[6],inactive
same,Potency,[14],inactive
same,Potency,[7],inactive
same,Potency,[8],inactive
same,max response,[9],-8.64% (inactive) and -8.88% (inactive)
same,Potency,[19],inactive
same,Potency,[10],inactive
same,Potency,[11],inactive
same,Potency,[12],inactive
same,Potency,[13],inactive
O=[N+]([O-])c1ccc(Nc2ccccc2)cc1,Potency,[16],inactive
same,outcome,[18],inactive
same,Potency,[1],80 µM (active)
same,"activity change, positive = activation",[3],-30.2% (inactive) and -27.4% (inactive)
same,Potency,[4],inactive
same,Potency,[5],24.7 µM (active) and 19.5 µM (active)
same,Potency,[6],inactive
same,Potency,[14],inactive
same,Potency,[7],inactive
same,Potency,[8],27.8 µM (active)
same,Potency,[20],inactive
same,Potency,[9],27.8 µM (active) and 21.9 µM (active)
same,Potency,[19],inactive
same,Potency,[10],inactive
same,Potency,[11],inactive
same,Potency,[12],inactive
same,Potency,[13],inactive
O=[N+]([O-])c1ccc(Cl)c([N+](=O)[O-])c1,Potency,[16],19.8 µM (active) and 13.8 µM (active)
same,Potency,[2],24.7 µM (active) and 24.3 µM (active)
same,"activity change, positive = activation",[3],-81.7% (inactive) and -78.5% (inactive)
same,Potency,[4],35.2 µM (active) and 17.4 µM (active)
same,Potency,[5],9.92 µM (active) and 12.3 µM (active)
same,Potency,[6],inactive
same,Potency,[14],35.2 µM (active) and 17.4 µM (active)
same,Potency,[7],14 µM (active) and 19.5 µM (active)
same,Potency,[8],11.1 µM (active) and 12.3 µM (active)
same,Potency,[20],24.9 µM (active) and 15.5 µM (active)
same,Potency,[9],9.92 µM (active) and 12.3 µM (active)
same,Potency,[10],39.5 µM (active) and 54.9 µM (active)
same,Potency,[11],35.2 µM (active) and 17.4 µM (active)
same,Potency,[12],35.2 µM (active) and 49 µM (active)
same,Potency,[13],39.5 µM (active) and 24.5 µM (active)
same,Potency,[15],inactive
CCN(CC)C(=O)C(C)Oc1cccc2ccccc12 (stereo not drawn),Potency,[16],inactive
same,Potency,[17],inactive
same,outcome,[18],inactive
same,Potency,[5],inactive
same,Potency,[6],inactive
same,Potency,[14],inactive
same,Potency,[7],inactive
same,Potency,[8],inactive
same,Potency,[20],inactive
same,max response,[9],-27.1% (inactive) and -29.7% (inactive)
same,Potency,[19],inactive
same,Potency,[10],inactive
same,Potency,[11],inactive
same,Potency,[12],inactive
same,Potency,[13],inactive
